# From PubChem BioAssay
# Activity calls are given as the source filed them. Unless noted, how the calls were made is not given here.
# Key:
# [1] = anti-His antibody binders, primary screen, artefact control for SMM control protein annotation, biochemical, small-molecule microarray, 635 nm fluorescence (AID 1128); settings: anti-His Alexa647 antibody binding, higher = more signal;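 further: score merges feature fluorescence with signal-to-noise for each printed compound spot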
# [2] = test system: Human papillomavirus type 1a E7 protein (residues 1-88); assay: HPV1a E7 small-molecule binders, primary screen, biochemical, small-molecule microarray, residues 1-88, 635 nm (AID 1129); settings: small-molecule microarray binding, fluorescence 635 nm; higher = more signal
# [3] = target: Focal adhesion kinase 1 (Homo sapiens) (UniProt Q05397); assay: small-molecule microarray binders of FAK, primary screen, biochemical, 635/667 nm fluorescence, BSA, DTT (AID 1130); settings: PTK2 binding, 635 nm fluorescence, higher = more signal;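 further: composite of spot emission at 667 nm and signal to noise over triplicate slides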
# Chain of Focal adhesion kinase 1 (Homo sapiens) (Q05397 whole entry, looked up): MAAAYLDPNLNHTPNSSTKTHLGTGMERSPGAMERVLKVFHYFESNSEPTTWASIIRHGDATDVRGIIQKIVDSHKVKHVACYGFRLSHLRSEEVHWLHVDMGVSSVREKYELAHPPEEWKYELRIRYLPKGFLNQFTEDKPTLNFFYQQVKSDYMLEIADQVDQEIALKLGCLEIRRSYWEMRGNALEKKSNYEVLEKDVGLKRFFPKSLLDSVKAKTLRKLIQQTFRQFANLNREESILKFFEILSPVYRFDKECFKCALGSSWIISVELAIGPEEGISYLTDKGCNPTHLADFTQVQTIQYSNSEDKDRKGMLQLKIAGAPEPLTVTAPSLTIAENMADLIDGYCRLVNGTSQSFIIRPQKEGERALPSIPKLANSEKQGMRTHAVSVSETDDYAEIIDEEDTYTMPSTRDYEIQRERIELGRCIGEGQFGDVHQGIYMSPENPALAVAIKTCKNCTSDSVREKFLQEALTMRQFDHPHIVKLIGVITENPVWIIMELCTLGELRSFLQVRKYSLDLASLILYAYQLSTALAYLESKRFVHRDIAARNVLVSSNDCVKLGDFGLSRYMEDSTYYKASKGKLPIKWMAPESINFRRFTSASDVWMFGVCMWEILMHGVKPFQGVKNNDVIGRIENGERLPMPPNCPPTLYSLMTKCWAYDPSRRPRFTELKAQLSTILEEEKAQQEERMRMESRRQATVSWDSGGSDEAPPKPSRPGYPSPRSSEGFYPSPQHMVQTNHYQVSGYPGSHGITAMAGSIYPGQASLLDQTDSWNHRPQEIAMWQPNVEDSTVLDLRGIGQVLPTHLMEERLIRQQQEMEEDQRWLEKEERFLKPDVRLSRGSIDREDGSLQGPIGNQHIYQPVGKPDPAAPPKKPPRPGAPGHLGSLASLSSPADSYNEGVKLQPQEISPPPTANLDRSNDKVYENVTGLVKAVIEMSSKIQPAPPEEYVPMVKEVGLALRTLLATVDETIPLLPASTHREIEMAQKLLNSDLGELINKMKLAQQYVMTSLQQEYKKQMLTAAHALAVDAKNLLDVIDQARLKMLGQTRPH
# [4] = test system: Fibrinogen (Alexa647-labelled); assay: fibrinogen binders on compound microarrays, profiling panel, artefact control for SMM control-protein annotation, biochemical, small-molecule microarray, 635/667 nm fluorescence (AID 1131); settings: fibrinogen-A647 binding fluorescence, higher = more signal;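 further: z-score merges 667 nm fluorescence with per-spot signal-to-noise over triplicate slides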
# [5] = target: Follistatin (Homo sapiens) (UniProt P19883); assay: follistatin binders on small-molecule microarrays, primary screen, biochemical, small-molecule microarray, 635/667 nm fluorescence (AID 1132); settings: FST binding, 635 nm fluorescence, higher = more signal
# Chain of Follistatin (Homo sapiens) (P19883 whole entry, looked up): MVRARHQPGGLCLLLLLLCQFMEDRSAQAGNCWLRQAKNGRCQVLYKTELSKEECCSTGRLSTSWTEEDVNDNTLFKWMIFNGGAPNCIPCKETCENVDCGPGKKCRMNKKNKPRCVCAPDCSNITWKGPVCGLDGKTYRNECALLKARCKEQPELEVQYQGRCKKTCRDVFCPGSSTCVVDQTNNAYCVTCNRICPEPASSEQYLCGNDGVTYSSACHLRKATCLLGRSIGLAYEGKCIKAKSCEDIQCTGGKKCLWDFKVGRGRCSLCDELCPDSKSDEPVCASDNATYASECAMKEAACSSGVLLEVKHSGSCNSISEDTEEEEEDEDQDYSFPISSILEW
# [6] = target: Fibroblast growth factor 2 (Homo sapiens) (UniProt P09038); assay: FGF2 binders on small-molecule microarrays, primary screen, biochemical, small-molecule microarray, 635/667 nm fluorescence (AID 1133); settings: small-molecule microarray binding, FGF2, fluorescence 635/667; higher = more signal
# Chain of Fibroblast growth factor 2 (Homo sapiens) (P09038 whole entry, looked up): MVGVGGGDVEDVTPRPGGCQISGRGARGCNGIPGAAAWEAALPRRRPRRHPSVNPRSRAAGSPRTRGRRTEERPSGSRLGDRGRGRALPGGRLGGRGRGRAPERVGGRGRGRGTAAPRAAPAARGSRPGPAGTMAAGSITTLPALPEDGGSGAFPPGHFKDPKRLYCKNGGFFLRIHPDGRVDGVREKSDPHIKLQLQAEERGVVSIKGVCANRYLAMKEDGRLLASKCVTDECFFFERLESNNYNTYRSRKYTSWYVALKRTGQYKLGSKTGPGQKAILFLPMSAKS
# [7] = mitochondrial membrane potential change in A549 cells, profiling panel, cell-based, JC-1 fluorescence, basal, 24 h, 100 nL (AID 1138); settings: higher = more signal;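 further: A549 lung adenocarcinoma cells under basal conditions with no added stimulus; test concentration not given here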
# Lefty1 = Lefty1 binders on small-molecule microarrays, primary screen, biochemical, small-molecule microarray, 635/667 nm fluorescence (AID 1139); settings: small-molecule microarray binding, fluorescence 635/667; higher = more signal
# [8] = test system: wheat germ agglutinin (Triticum aestivum), Alexa647-labelled; assay: wheat germ agglutinin binders on compound microarrays, profiling panel, artefact control for SMM control-protein annotation, biochemical, small-molecule microarray, 635/667 nm fluorescence (AID 1140); settings: WGA-A647 binding, 635 nm fluorescence, higher = more signal;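 further: score merges 667 nm feature emission with signal to noise over triplicate slides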
# [9] = target: Luciferin 4-monooxygenase (Photinus pyralis) (UniProt P08659); assay: firefly luciferase enzyme inhibitors, primary screen, biochemical, luminescence, purified enzyme, 2006 set (AID 1141); settings: SteadyGlo luminescence, 30 min, higher = more signal, called active from +8 up or from −8 down;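 further: cell-free assay with purified firefly luciferase at 100 ng per well in PBS; test concentration not given here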
# Chain of Luciferin 4-monooxygenase (Photinus pyralis) (P08659 whole entry, looked up): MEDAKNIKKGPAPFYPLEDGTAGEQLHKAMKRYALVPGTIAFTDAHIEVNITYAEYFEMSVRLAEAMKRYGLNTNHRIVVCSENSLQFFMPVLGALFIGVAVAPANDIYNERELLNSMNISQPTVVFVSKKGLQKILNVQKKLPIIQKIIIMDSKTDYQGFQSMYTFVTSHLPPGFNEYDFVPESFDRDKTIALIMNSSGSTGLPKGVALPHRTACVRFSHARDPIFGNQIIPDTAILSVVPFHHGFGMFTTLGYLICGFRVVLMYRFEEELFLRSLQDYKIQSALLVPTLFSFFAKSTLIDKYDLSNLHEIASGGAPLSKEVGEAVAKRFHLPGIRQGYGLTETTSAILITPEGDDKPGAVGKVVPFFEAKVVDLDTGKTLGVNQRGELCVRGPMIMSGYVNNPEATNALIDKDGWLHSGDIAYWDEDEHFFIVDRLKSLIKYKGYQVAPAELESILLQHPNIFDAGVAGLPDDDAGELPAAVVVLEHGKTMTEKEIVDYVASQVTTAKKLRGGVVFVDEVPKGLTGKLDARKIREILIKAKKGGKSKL
# [10] = test system: Wnt5a (protein binding on small-molecule microarray); assay: Wnt5a binders on small-molecule microarray, primary screen, biophysical, 635/667 nm fluorescence (AID 1142); settings: 635 nm fluorescence, higher = more signal;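 further: fluorescence read at 667 nm with signal to noise per printed feature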
# [11] = cell viability in Huh7 cells, primary screen, cytotoxicity control for HCV replication inhibitor project, CellTiter-Glo luminescence, basal, 48 h (AID 1143); settings: Huh7 HCV replicon, higher = more signal, called active from +8 up or from −8 down;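 further: Huh7 hepatoma cells carrying a hepatitis C replication reporter with no stimulus; test concentration not given here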
# [12] = P. aeruginosa biofilm formation inhibitors, primary screen, PAO1 strain, BacTiter-Glo luminescence, LB-PBS (AID 1144); settings: 12 h, higher = more signal
# [13] = CREB reporter modulators without forskolin, primary screen, cell-based, PC12, CRE-LacZ reporter, unstimulated (AID 1145); settings: no forskolin, luminescence, 4.5 h, higher = more signal, called active from +8 up or from −8 down
# [14] = CREB reporter modulators under forskolin, primary screen, cell-based, PC12, CRE-LacZ reporter, forskolin-stimulated (AID 1146); settings: luminescence, 4.5 h, higher = more signal, called active from +8 up or from −8 down;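 further: PC12 cells with 6xCRE LacZ reporter stimulated by forskolin 10 µM; beta-galactosidase reporter signal reflecting CREB driven transcription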
# [15] = target: Streptavidin (Streptomyces avidinii) (UniProt P22629); assay: streptavidin binders on small-molecule microarray, primary screen, artefact control for SMM compound annotation, biophysical, 635/667 nm fluorescence (AID 1147); settings: streptavidin binding, higher = more signal;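 further: signal reflects streptavidin binding to arrayed compounds as a control protein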
# Chain of Streptavidin (Streptomyces avidinii) (P22629 whole entry, looked up): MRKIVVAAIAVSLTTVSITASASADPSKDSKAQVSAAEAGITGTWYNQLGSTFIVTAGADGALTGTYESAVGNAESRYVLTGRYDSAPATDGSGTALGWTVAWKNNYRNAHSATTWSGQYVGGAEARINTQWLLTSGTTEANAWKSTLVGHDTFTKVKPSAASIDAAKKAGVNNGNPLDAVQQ
# [16] = small-molecule binders of probe aInhba, primary screen, biochemical, small-molecule microarray, 635/667 nm fluorescence (AID 1148); settings: higher = more signal;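 further: score merges 667nm spot fluorescence with signal-to-noise for antibody binding to printed compounds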
# Torsin-1A (Homo sapiens) [17] = target: Torsin-1A (Homo sapiens) (UniProt O14656); assay: torsin A binders from cell lysate, primary screen, small-molecule microarray, wild-type, 635/667 nm (AID 1149); settings: COS7 hTOR1A-WT lysate, 635 nm fluorescence, higher = more signal
# Chain of Torsin-1A (Homo sapiens) (O14656 whole entry, looked up): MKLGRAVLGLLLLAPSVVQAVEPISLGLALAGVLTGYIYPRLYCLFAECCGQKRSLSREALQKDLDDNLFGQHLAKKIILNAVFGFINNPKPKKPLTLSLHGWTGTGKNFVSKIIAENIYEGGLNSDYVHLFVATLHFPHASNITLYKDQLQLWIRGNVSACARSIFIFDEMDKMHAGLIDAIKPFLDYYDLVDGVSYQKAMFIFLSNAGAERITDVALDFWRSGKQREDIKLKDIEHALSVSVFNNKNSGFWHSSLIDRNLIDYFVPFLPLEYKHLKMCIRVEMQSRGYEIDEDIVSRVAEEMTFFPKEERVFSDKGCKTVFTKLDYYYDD
# Torsin-1A (Homo sapiens) [18] = target: Torsin-1A (Homo sapiens) (UniProt O14656); assay: small-molecule binders of mutant TOR1A in lysate, primary screen, cell lysate, small-molecule microarray, COS7 lysate, 635/667 nm fluorescence (AID 1150); settings: COS7 hTOR1A mutant lysate, 635 nm fluorescence, higher = more signal;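 further: score pools 667 nm emission and signal to noise measuring lysate protein binding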
# [19] = test system: Sonic hedgehog protein (Shh); assay: small-molecule binders of Shh protein, primary screen, biochemical, small-molecule microarray, 635/667 nm fluorescence (AID 1151); settings: small-molecule microarray binding, 635 nm fluorescence; higher = more signal;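 further: Shh protein binding to compounds spotted on small-molecule microarray slides; score combines spot fluorescence intensity with signal-to-noise across triplicate slides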
Compound,composite z-score [1],composite z-score [2],composite z-score [3],composite z-score [4],composite z-score [5],composite z-score [6],z-score [7],composite z-score (Lefty1),composite z-score [8],z-score [9],composite z-score [10],z-score [11],z-score [12],z-score [13],z-score [14],composite z-score [15],composite z-score [16],composite z-score (Torsin-1A (Homo sapiens) [17]),composite z-score (Torsin-1A (Homo sapiens) [18]),composite z-score [19]
C=CCC(OC(C)=O)[C@@H]1[C@@H](N(Cc2cccc3ccccc23)C(=O)c2cccc3ccccc23)c2cc(OCCCO)ccc2N1C(=O)c1ccc(-c2ccccc2)cc1 (stereo not given in full),-0.123,-0.14,0.0614,0.643,0.693,0.497,-0.338,0.0548,0.0915,0.337 (inactive),-0.0964,-1.56 (inactive),1.21 (inactive),-0.113 (inactive),1.24 (inactive),0.116,0.0543,-0.104,0.292,0.556
Cc1ccc(S[C@]2(C(=O)O)CC(=O)N(Cc3ccccc3Cl)[C@@H]2c2ccc(CO)cc2I)cc1,0.12,0.193,0.287,-0.147,0.257,0.261,-0.134,-1.23,0.435,0.341 (inactive),-0.3,-2.09 (inactive),-0.309 (inactive),1.2 (inactive),3 (inactive),-0.657,-0.649,0.294,0.396,0.0254
C=C(COC)C(=O)CC[C@@H](OC(=O)c1cccnc1)c1ccc(OCCO)cc1,0.282,0.659,-0.157,0.108,1.4,1.78,0.822,1.21,0.237,-3.79 (inactive),1.71,-7.08 (inactive),0.403 (inactive),5.67 (inactive),0.0067 (inactive),-0.23,0.0471,0.889,0.321,1.54
COC(=O)[C@@]1(Cc2ccc(OC)cc2)[C@H]2c3cc(C(=O)N(C)C)n(CCO)c3C[C@H]2CN1C(=O)c1ccccc1,0.214,0.498,1.45,0.662,-0.603,-0.545,0.782,-1.19,0.946,2.04 (inactive),0.29,-0.0015 (inactive),0.371 (inactive),-0.182 (inactive),1.23 (inactive),1.61,0.488,0.145,1.16,-0.544
COCCOC(=O)N1C(=O)[C@@]2(c3cc(C#CC4=CCCCC4)ccc31)[C@H](c1ccccc1OCCO)N1[C@H](c3ccccc3)[C@H](c3ccccc3)OC(=O)[C@H]1[C@@H]2C(=O)N1CCCCCCC1,0.778,1.22,0.724,0.767,1.24,1.14,-0.433,0.277,0.405,-0.22 (inactive),0.582,-4.01 (inactive),0.727 (inactive),-0.402 (inactive),0.207 (inactive),0.342,-0.584,0.931,0.156,0.755
CC(C)C(=C=CC[C@H](O)c1ccc(OCCO)cc1)C[C@H](O)c1ccccn1,0.923,0.955,0.104,0.3,0.135,-0.139,1.51,0.334,0.0804,-2.27 (inactive),0.149,-1.8 (inactive),-0.576 (inactive),5.48 (inactive),-1.06 (inactive),-0.573,-0.0986,0.743,0.995,0.823
C=CCNC(=O)[C@H]1[C@@H]2C(=O)O[C@@H](c3ccccc3)[C@@H](c3ccccc3)N2[C@@H](c2ccc(O)cc2)[C@]12C(=O)Nc1ccc(C#CC3(O)CCCCCC3)cc12,2.76,0.277,0.201,0.481,1.16,0.267,-1.22,-0.15,0.0932,0.452 (inactive),-0.0118,-1.11 (inactive),-1.06 (inactive),-0.0246 (inactive),-0.301 (inactive),0.163,0.0899,0.935,1.89,1.13
O=C1C2C=CC(C(O)c3ccc(Br)cc3)N(Nc3ccccc3F)C2C(=O)N1c1ccccc1 (stereo not given),2.57,0.992,-0.312,0.967,0.0288,-0.265,0.147,-0.107,0.672,1.71 (inactive),-0.0758,-2.94 (inactive),-1.76 (inactive),-1.02 (inactive),-0.0733 (inactive),0.738,-0.204,-0.423,-0.0946,-0.481
C=C(/C(=C/C[C@H](OC(=O)c1ccncc1)c1ccc(CO)o1)c1cc(C(=O)OC)ccc1OC)C(C)C,2,1.02,-0.0585,0.448,1.07,1.21,-0.432,1.14,0.433,-1.32 (inactive),-0.0222,-0.398 (inactive),-0.742 (inactive),0.621 (inactive),0.953 (inactive),-0.328,0.16,1.3,1.81,1.36
COCCOC(=O)N1C(=O)[C@@]2(c3cc(C#Cc4ccc(OC)cc4)ccc31)[C@H](C(=O)Nc1nc3ccccc3s1)[C@H]1C(=O)O[C@H](c3ccccc3)[C@H](c3ccccc3)N1[C@@H]2c1ccc(O)cc1,-0.0507,1.13,0.0931,0.965,1.29,1.09,-2.26,1.18,0.927,-0.0504 (inactive),0.472,-3.43 (inactive),-1.8 (inactive),-1.83 (inactive),0.673 (inactive),0.768,0.266,0.198,0.811,1.91
